# Source: PubChem BioAssay AID602252 (Broad Institute, 2012)
# In all, about 300,000 compounds went through this assay and about 2,700 (0.9%) were called active.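 Rule for the calls: active = mean inhibition of at least 30% with at least half of replicates also reaching 30%; inconclusive = no clear call, values can overlap the other calls; inactive = the rest.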 Many of the other results were omitted from the sample, so actives are more common in it than they were.
# Target: Golgi-associated PDZ and coiled-coil motif-containing protein (Homo sapiens) (UniProt Q9HD26)
# Test: untagged CAL PDZ binding inhibitors, primary screen, biochemical, fluorescence polarization, HTS (AID 602252);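 note: 0% = DMSO neutral control and 100% = excess unlabeled competitor peptide PRC23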
# Conditions: purified CAL PDZ, TMR-peptide fluorescence polarization, 1 h; at 24.9 µM; stronger effect = higher value
row,SMILES,inhibition
1,O=C(NCc1ccccc1Cl)C1CCN(S(=O)(=O)N2CCOCC2)CC1,137% (active)
2,COc1ccc(CNC(=O)C[C@H]2C[C@H](C(=O)N3CCOCC3)[C@@]3(CCC4CCCC4)c4[nH]c5ccc(Cl)cc5c4CCN3C2=O)cc1OC,-0.587% (inactive)
3,CCOC(=O)N(Cc1ccccc1)C1CC1,-3.68% (inactive)
4,Cc1cc(C(F)(F)F)n2ncc(-c3ccccc3)c2n1,50.2% (active)
5,Cn1cnnc1Sc1ccc(CN2CCN(C3CCCC3)C(CCO)C2)o1 (configuration not stated),2.66% (inactive)
6,Cc1ccc(CS(=O)Cc2ccc(C(=O)N3CCOCC3)o2)cc1 (configuration not stated),61.7% (active)
7,COc1cc2c(cc1OC)C1C(=O)c3cc(OS(C)(=O)=O)c(OC)cc3C1N(C)C2=O (configuration not stated),-1.26% (inactive)
8,CCOc1nc(OCC)nc(-n2cc(-c3ccccc3)nn2)n1,145% (active)
9,COc1ccccc1-n1nnnc1S(=O)(=O)Cc1ccc(Cl)cc1,95.3% (active)
10,COc1ccc(Cc2nnc(NC(=O)c3ccc(OC)cc3OC)s2)cc1,-2.81% (inactive)
11,CN(C)S(=O)(=O)c1cccc(NC(=O)COC(=O)/C=C/c2cccs2)c1,-0.792% (inactive)
12,CCOC(=O)Cc1csc(NC(=O)COc2ccc3c(C)cc(=O)oc3c2)n1,-3.4% (inactive)
13,OC(CNCc1ccc2c(c1)OCO2)COc1ccccc1 (configuration not stated),-0.826% (inactive)
14,O=C(C1CCN(Cc2ccc(Cl)cc2)CC1)N1CCN(Cc2ccc3c(c2)OCO3)CC1,2.38% (inactive)
15,COC(=O)c1ccc(NC(=S)Nc2cccc(C)n2)cc1,52.8% (active)
16,CSc1ccc(-c2c(C#N)c(N)nc3c2c(C)nn3-c2ccccc2)cc1,-0.521% (inactive)
17,C/C(=N/NC(=O)c1cc(Cl)ccc1O)C12CC3CC(CC(C3)C1)C2,0.948% (inactive)
18,Cc1nn(-c2ncccn2)c2c1C(=O)CC(C)(C)C2Br (configuration not stated),0.781% (inactive)
19,COC(=O)[C@]1(Cc2ccccc2)N[C@H](CN(C)S(=O)(=O)c2ccc(OC(F)(F)F)cc2)[C@@H]2C(=O)N(Cc3ccccc3)C(=O)[C@@H]21,-5.9% (inactive)

row,SMILES,inhibition
1,Cc1c(NS(=O)(=O)c2cccc(C(=O)Nc3ccc(SC(F)F)cc3)c2)c(=O)n(-c2ccccc2)n1C,-2.68% (inactive)
2,Cc1[nH]c2c(C(=O)N3CCCC(CCC(=O)NCc4ccccc4F)C3)cccc2c1C (configuration not stated),46.8% (active)
3,COc1ccc(OCC(=O)N2CCN(C(=O)COc3ccccc3)CC2)cc1,-1.31% (inactive)
4,CN(c1ccccc1)S(=O)(=O)c1cc(C(=O)N2CCN(c3ncccn3)CC2)ccc1Cl,-2.36% (inactive)
5,CSc1ncnc2c1ncn2CC(=O)C1CCC2C3CCC4=CC(=O)CCC4(C)C3CCC12C (configuration not stated),2.07% (inactive)
6,CCOc1ccc(S(=O)(=O)Nc2nc3cc(OC)ccc3s2)cc1,1.2% (inactive)
7,CCC(CO)Oc1cc(NC(=O)c2cccc3ccccc23)c2ncn(C(C)C)c2c1 (configuration not stated),-1.65% (inactive)
8,COc1ccc(CNC(=O)C[C@H]2C[C@H](C(=O)N3CCOCC3)[C@@]3(C)c4[nH]c5cc(CCC(=O)N(C)C)ccc5c4CCN3C2=O)cc1OC,-5.01% (inactive)
9,COc1cccc(C=CC(=O)C=CC=Cc2ccccc2)c1,0.692% (inactive)
10,Oc1ccc(-c2[nH]ncc2-c2nc3ccccc3s2)c(O)c1,-4.79% (inactive)
11,NC(=O)C1(N2CCCC2)CCN(Cc2ccccc2)CC1,-1.05% (inactive)
12,O=C(NC(=S)Nc1ccc(Br)cc1F)C1CCCCC1,-6.68% (inactive)
13,CCOc1ccc(NC(=O)CN(C)CC(=O)Nc2cccc(Cl)c2C)cc1OCC,-7.09% (inactive)
14,COc1ccccc1-c1sc2ccccc2c1C#CC1(O)CCCCC1,0.068% (inactive)
15,O=C(Nc1nnc(SCc2c(Cl)cccc2Cl)s1)c1cccc([N+](=O)[O-])c1,76.9% (active)
16,CSc1ncccc1C(=O)N1CCCC(CCC(=O)NCc2ccccc2F)C1 (configuration not stated),4.75% (inactive)
17,CC(=O)OCC1(O)CC23CCC4c5ccoc5CCC4(C)C2CCC1C3 (configuration not stated),-3.61% (inactive)
18,O=C(Cc1cccs1)N/N=C/c1ccc(OCc2ccccc2)cc1,-1.99% (inactive)
19,CC(=O)Oc1ccc(OC(C)=O)c2c1C1C=CC2CC1,3.2% (inactive)

row,SMILES,inhibition
1,Cc1cc([N+](=O)[O-])ccc1NS(=O)(=O)c1ccccc1,2.21% (inactive)
2,CC1CCCCC12NC(=O)N(CC(=O)OCc1c(F)cccc1Cl)C2=O (configuration not stated),-9.25% (inactive)
3,CC(=O)c1ccc(OCC(O)CN2CCN(S(=O)(=O)c3cccc(Br)c3)CC2)cc1 (configuration not stated),35% (active)
4,Cc1cc(C)cc(OCC(=O)Nc2ccc(N3CCOCC3)cc2N2CCOCC2)c1,-3.82% (inactive)
5,Cn1c(CCN2CCCC2)nc2cc(NS(=O)(=O)c3ccccc3)ccc21,-2.75% (inactive)
6,Nc1ncnc2c1ncn2[C@@H]1O[C@H](CNS(=O)(=O)c2ccc(-c3ccno3)s2)[C@@H](O)[C@H]1O,-0.947% (inactive)
7,O=C(N/N=C/c1ccc(OCc2ccccc2)cc1)c1ccc(O)cc1,83.5% (active)
8,COc1ccc(S(=O)(=O)N2CCc3ccccc32)cc1C(=O)Nc1cc(S(C)(=O)=O)ccc1Cl,-5.31% (inactive)
9,CC(=O)c1ccc(NC(=O)CSC(=S)N2CCCC2)cc1,-3.19% (inactive)
10,O=C(O)c1ccc(/C=C2\SC(=S)N(NC(=O)c3ccc(Br)cc3)C2=O)cc1,15.4% (inactive)
11,N#CC1(Nc2ccc(-c3ccc(Cl)cc3)cc2)CCCC1,-1.39% (inactive)
12,NN=C(NN=Cc1ccccc1)c1ccccc1,-2.94% (inactive)
13,CSc1ncccc1C(=O)NCC(c1ccco1)N1CCCCC1 (configuration not stated),63.8% (active)
14,CN(c1ccccc1)S(=O)(=O)c1ccc(NC(=O)COc2ccccc2)cc1,-1.05% (inactive)
15,COc1ccc(CCNC(=O)COc2cc(C)cc3oc(=O)c(C)c(C)c23)cc1OC,-1.33% (inactive)
16,CCOC(=O)c1c(-c2ccc(-c3ccccc3)cc2)csc1NC(=O)CCC(=O)O,39.2% (active)
17,O=C(CCc1ccc(S(=O)(=O)N2CCOCC2)cc1)NN=C1CCCCCCC1,-3.33% (inactive)
18,Cc1cc(S(=O)(=O)NCc2ccccn2)c(Cl)cc1Cl,-2.31% (inactive)
19,Cn1cncc1C#Cc1c(-c2ccsc2)sc2ccccc12,-4.14% (inactive)
